Experimental data as given in PubChem BioAssay AID1159580 (chemical genetic matrix, 2015).
Among all 5,500 compounds or so, about 2,000 (36%) were called active. Not shown: some 18% with an inconclusive outcome. No stated cut-off is given here; in the data, active means normalized growth mostly below about 0.91 (no sharp cut-off); inconclusive means no clear call, values can overlap the other calls; inactive means mostly above about 0.92. Some of the results follow.

Assay: chemical genetic growth profiling, strain panel (AID 1159580);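 further: tested at 20 µM; growth read once vehicle control cultures reached saturation at 30 °C; 1 = growth at the plate median or of vehicle wells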
Settings: S. cerevisiae deletion strains, growth OD

Measured: normalized growth

CC(C)(O)[C@@H]1CC[C@](C)([C@H]2[C@@H](O)C[C@@]3(C)C4C[C@H](O[C@@H]5O[C@H](CO)[C@@H](O)[C@H](O)[C@H]5O)C5C(C)(C)[C@@H](O[C@@H]6OC[C@@H](O)[C@H](O)[C@H]6O)CC[C@@]56C[C@@]46CC[C@]23C)O1 (stereo not given in full)
inactive: locus YAL021C, strain ccr4, stronger effect = lower value 0.988 | locus YAL026C, strain drs2, stronger effect = lower value 0.986 | locus YAL030W, strain snc1, stronger effect = lower value 0.99 | locus YBL061C, strain skt5, stronger effect = lower value 0.999 | locus YBR009C, strain hhf1, stronger effect = lower value 1.01 | locus YBR023C, strain chs3, stronger effect = lower value 0.998 | locus YBR171W, strain sec66, stronger effect = lower value 0.989 | locus YBR231C, strain swc5, stronger effect = lower value 1 | locus YBR279W, strain paf1, stronger effect = lower value 0.991 | locus YCL011C, strain gbp2, stronger effect = lower value 0.995 | locus YCL016C, strain dcc1, stronger effect = lower value 1 | locus YCL061C, strain MRC1, stronger effect = lower value 1 | locus YCL069W, strain vba3, stronger effect = lower value 0.981 | locus YCR088W, strain abp1, stronger effect = lower value 0.986 | locus YDL005C, strain med2, stronger effect = lower value 0.977 | locus YDL040C, strain nat1, stronger effect = lower value 0.985 | locus YDR001C, strain nth1, stronger effect = lower value 0.991 | locus YDR069C, strain doa4, stronger effect = lower value 0.975 | locus YDR137W, strain rgp1, stronger effect = lower value 1.04 | locus YDR159W, strain sac3, stronger effect = lower value 0.966 | locus YDR195W, strain ref2 0.931 | locus YDR297W, strain sur2, stronger effect = lower value 1 | locus YDR334W, strain swr1, stronger effect = lower value 0.959 | locus YDR335W, strain msn5, stronger effect = lower value 0.986 | locus YDR392W, strain spt3, stronger effect = lower value 0.997 | locus YEL003W, strain gim4, stronger effect = lower value 0.991 | locus YEL037C, strain rad23, stronger effect = lower value 0.974 | locus YEL061C, strain CIN8 (second series), stronger effect = lower value 0.985 | locus YER015W, strain faa2, stronger effect = lower value 0.998 | locus YER016W, strain bim1, stronger effect = lower value 1 | locus YER111C, strain swi4, stronger effect = lower value 0.979 | locus YER155C, strain BEM2 (second series), stronger effect = lower value 1 | locus YFR010W, strain ubp6, stronger effect = lower value 0.989 | locus YGL167C, strain pmr1, stronger effect = lower value 0.979 | locus YGL173C, strain kem1, stronger effect = lower value 0.99 | locus YGL227W, strain vid30, stronger effect = lower value 0.999 | locus YGL240W, strain doc1, stronger effect = lower value 1 | locus YGL253W, strain hxk2, stronger effect = lower value 0.988 | locus YHR013C, strain ard1, stronger effect = lower value 0.976 | locus YHR027C, strain rpn1, stronger effect = lower value 0.998 | locus YHR030C, strain SLT2, stronger effect = lower value 0.954 | locus YHR079C, strain IRE1, stronger effect = lower value 0.96 | locus YHR142W, strain chs7, stronger effect = lower value 0.978 | locus YJL092W, strain hpr5, stronger effect = lower value 0.995 | locus YJL095W, strain BCK1 (second series), stronger effect = lower value 0.981 | locus YJL095W, strain BCK1, stronger effect = lower value 1.05 | locus YJL115W, strain asf1, stronger effect = lower value 0.978 | locus YJL129C, strain trk1, stronger effect = lower value 0.989 | locus YJL154C, strain vps35, stronger effect = lower value 0.972 | locus YJL164C, strain tpk1, stronger effect = lower value 1 | locus YJL166W, strain qcr8, stronger effect = lower value 0.987 | locus YJL187C, strain SWE1, stronger effect = lower value 0.993 | locus YJR066W, strain TOR1, stronger effect = lower value 0.92 | locus YKL160W, strain elf1, stronger effect = lower value 0.996 | locus YKR026C, strain gcn3, stronger effect = lower value 0.992 | locus YKR091W, strain srl3, stronger effect = lower value 0.993 | locus YLL001W, strain dnm1, stronger effect = lower value 1 | locus YLL026W, stronger effect = lower value 1 | locus YLL041C, strain sdh2, stronger effect = lower value 0.98 | locus YLR027C, strain aat2, stronger effect = lower value 1.02 | locus YLR113W, strain HOG1, stronger effect = lower value 1.1 | locus YLR221C, strain rsa3, stronger effect = lower value 1 | locus YLR258W, strain gsy2, stronger effect = lower value 0.979 | locus YLR262C, strain YPT6 (second series), stronger effect = lower value 0.998 | locus YLR320W, strain mms22, stronger effect = lower value 0.996 | locus YLR342W, strain FKS1, stronger effect = lower value 1 | locus YLR357W, strain rsc2, stronger effect = lower value 0.967 | locus YLR370C, strain arc18, stronger effect = lower value 0.986 | locus YLR384C, strain iki3, stronger effect = lower value 1 | locus YML120C, strain ndi1, stronger effect = lower value 0.98 | locus YMR058W, strain fet3, stronger effect = lower value 0.994 | locus YMR125W, strain sto1, stronger effect = lower value 0.984 | locus YMR129W, stronger effect = lower value 0.995 | locus YMR205C, strain PFK2, stronger effect = lower value 0.976 | locus YMR231W, strain pep5, stronger effect = lower value 0.991 | locus YNL071W, strain lat1, stronger effect = lower value 0.972 | locus YNL183C, strain NPR1, stronger effect = lower value 0.985 | locus YNL209W, strain ssb2, stronger effect = lower value 0.987 | locus YNL248C, strain rpa49, stronger effect = lower value 0.981 | locus YNL322C, strain KRE1 (second series), stronger effect = lower value 0.989 | locus YNR049C, strain mso1, stronger effect = lower value 0.994 | locus YOR001W, strain rrp6, stronger effect = lower value 0.972 | locus YOR070C, strain gyp1, stronger effect = lower value 1 | locus YOR080W, strain dia2, stronger effect = lower value 0.987 | locus YOR083W, strain WHI5, stronger effect = lower value 1 | locus YOR106W, strain vam3, stronger effect = lower value 0.99 | locus YOR231W, strain MKK1, stronger effect = lower value 0.95 | locus YOR265W, strain rbl2, stronger effect = lower value 0.993 | locus YOR270C, strain vph1, stronger effect = lower value 0.793 | locus YOR290C, strain snf2, stronger effect = lower value 1.01 | locus YPL051W, strain arl3, stronger effect = lower value 1.01 | locus YPL078C, strain atp4, stronger effect = lower value 0.975 | locus YPL106C, strain sse1, stronger effect = lower value 0.975 | locus YPL240C, strain hsp82, stronger effect = lower value 0.989 | locus YPL256C, strain CLN2, stronger effect = lower value 0.974
